Measured values reported in article PMC7862700, “An all-to-all approach to the identification of sequence-specific readers for epigenetic DNA modifications on cytosine”.

Key:
Assay in all cases: DAPPL (digital affinity profiling via proximity ligation, sequencing); 10 mM Tris-HCl pH 7.5, 50 mM NaCl, 1 mM DTT, 4% glycerol, room temperature, 30 min; GST-TFs on glutathione beads, 16-mer random dsDNA library, 0.1% formaldehyde crosslink after washing; high values mean tight binding
FEV = target: T1, FEV (Homo sapiens, UniProt Q99581 1-238); details: protein: recombinant; tags: N-terminal GST; dsDNA, one strand shown
T1 sequence: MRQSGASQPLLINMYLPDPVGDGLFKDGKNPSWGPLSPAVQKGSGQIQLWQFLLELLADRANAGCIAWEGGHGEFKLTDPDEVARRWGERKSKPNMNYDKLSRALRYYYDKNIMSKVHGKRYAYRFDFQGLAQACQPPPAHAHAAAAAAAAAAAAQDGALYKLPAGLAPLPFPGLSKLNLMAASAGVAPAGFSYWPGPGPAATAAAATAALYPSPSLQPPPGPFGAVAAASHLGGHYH
Summary of the method: (§1)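 Each value of binding signal is a hexamer's read frequency for a factor divided by the same hexamer's frequency in the tag-only sample. Barcoded, bead-captured GST fusions of human transcription factors made in yeast were pooled with that sample and incubated with 200 nmole of a random double-stranded 16-mer DNA library in Tris/NaCl/DTT/glycerol buffer at room temperature for 30 min. Washing, 0.1% formaldehyde crosslinking, proximity ligation, PCR and Illumina NextSeq500 sequencing followed.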

ETV5 = ETV5 (Homo sapiens, UniProt P41161 1-510); details: protein: recombinant; tags: N-terminal GST; dsDNA, one strand shown
Summary of the method: as §1

HSF1 = HSF1 (Homo sapiens, UniProt Q00613 1-529); details: protein: recombinant; tags: N-terminal GST; chain copies: 3; dsDNA, one strand shown
Summary of the method: as §1

SPIC = target: T2, SPIC (Homo sapiens, UniProt Q8N5J4 1-248); details: protein: recombinant; tags: N-terminal GST; dsDNA, one strand shown
T2 sequence: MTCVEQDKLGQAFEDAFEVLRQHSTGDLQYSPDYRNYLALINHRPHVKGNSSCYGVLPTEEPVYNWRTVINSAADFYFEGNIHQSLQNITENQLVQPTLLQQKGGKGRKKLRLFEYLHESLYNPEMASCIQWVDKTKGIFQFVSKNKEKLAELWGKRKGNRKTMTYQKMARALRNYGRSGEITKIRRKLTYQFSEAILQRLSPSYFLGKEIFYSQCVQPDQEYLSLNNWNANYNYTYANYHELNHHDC
Summary of the method: as §1

ELF4 = ELF4 (Homo sapiens, UniProt Q99607 1-663); details: protein: recombinant; tags: N-terminal GST; dsDNA, one strand shown
Summary of the method: as §1

ELK4 = target: T3, ELK4 (Homo sapiens, UniProt P28324-2 1-405); details: protein: recombinant; tags: N-terminal GST; dsDNA, one strand shown
T3 sequence: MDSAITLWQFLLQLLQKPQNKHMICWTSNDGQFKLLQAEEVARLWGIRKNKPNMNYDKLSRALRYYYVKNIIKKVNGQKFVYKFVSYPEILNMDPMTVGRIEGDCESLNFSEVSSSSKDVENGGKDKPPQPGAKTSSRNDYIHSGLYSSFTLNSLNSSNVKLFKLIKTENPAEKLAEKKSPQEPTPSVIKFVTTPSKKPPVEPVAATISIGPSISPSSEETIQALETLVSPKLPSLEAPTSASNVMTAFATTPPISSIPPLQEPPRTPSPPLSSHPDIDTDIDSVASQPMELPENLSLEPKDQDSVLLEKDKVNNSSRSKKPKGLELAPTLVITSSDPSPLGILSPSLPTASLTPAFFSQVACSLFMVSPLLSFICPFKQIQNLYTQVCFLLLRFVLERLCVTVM
Summary of the method: as §1

ETV2 = target: T4, ETV2 (Homo sapiens, UniProt O00321 1-342); details: protein: recombinant; tags: N-terminal GST; dsDNA, one strand shown
T4 sequence: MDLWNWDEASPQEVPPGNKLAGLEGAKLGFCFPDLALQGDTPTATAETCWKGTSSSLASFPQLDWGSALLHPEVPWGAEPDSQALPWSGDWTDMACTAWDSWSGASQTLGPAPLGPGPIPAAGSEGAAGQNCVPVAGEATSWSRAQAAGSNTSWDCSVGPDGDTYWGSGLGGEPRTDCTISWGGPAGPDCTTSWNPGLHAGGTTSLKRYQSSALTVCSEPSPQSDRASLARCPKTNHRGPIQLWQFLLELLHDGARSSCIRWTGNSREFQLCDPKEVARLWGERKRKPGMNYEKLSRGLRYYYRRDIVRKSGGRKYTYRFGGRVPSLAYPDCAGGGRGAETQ
Summary of the method: as §1

ELF3 = target: T5, ELF3 (Homo sapiens, UniProt P78545 1-371); details: protein: recombinant; tags: N-terminal GST; dsDNA, one strand shown
T5 sequence: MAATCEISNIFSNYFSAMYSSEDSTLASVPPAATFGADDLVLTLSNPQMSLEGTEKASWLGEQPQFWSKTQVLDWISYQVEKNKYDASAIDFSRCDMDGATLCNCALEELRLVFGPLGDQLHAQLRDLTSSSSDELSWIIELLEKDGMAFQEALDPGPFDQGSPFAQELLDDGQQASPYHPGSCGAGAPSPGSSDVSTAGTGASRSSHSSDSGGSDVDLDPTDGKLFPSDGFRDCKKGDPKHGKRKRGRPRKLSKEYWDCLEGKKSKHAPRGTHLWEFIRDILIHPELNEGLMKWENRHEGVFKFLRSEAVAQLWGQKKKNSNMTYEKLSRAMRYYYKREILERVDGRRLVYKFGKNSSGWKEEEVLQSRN
Summary of the method: as §1

CRX = CRX (Homo sapiens, UniProt O43186 1-299); details: protein: recombinant; tags: N-terminal GST; dsDNA, one strand shown
Summary of the method: as §1

ETV1 = ETV1 (Homo sapiens, UniProt P50549 1-477); details: protein: recombinant; tags: N-terminal GST; dsDNA, one strand shown
Summary of the method: as §1

ERF = target: T6, ERF (Homo sapiens, UniProt P50548 1-548); details: protein: recombinant; tags: N-terminal GST; dsDNA, one strand shown
T6 sequence: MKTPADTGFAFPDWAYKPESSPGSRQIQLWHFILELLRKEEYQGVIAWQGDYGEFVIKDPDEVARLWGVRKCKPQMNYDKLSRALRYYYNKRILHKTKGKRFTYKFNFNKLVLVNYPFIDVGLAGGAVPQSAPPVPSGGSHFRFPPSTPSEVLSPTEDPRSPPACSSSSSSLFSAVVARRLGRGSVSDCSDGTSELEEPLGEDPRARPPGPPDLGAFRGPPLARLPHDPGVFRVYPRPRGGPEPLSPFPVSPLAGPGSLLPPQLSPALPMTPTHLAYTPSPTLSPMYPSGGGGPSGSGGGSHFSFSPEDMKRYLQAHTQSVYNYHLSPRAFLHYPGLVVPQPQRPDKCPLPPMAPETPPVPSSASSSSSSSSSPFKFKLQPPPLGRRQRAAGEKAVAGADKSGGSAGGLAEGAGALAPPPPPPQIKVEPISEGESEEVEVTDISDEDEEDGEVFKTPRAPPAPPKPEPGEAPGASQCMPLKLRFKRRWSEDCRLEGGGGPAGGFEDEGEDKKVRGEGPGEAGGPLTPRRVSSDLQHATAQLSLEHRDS
Summary of the method: as §1

ETV3L = target: T7, ETV3L (Homo sapiens, UniProt Q6ZN32 1-361); details: protein: recombinant; tags: N-terminal GST; dsDNA, one strand shown
T7 sequence: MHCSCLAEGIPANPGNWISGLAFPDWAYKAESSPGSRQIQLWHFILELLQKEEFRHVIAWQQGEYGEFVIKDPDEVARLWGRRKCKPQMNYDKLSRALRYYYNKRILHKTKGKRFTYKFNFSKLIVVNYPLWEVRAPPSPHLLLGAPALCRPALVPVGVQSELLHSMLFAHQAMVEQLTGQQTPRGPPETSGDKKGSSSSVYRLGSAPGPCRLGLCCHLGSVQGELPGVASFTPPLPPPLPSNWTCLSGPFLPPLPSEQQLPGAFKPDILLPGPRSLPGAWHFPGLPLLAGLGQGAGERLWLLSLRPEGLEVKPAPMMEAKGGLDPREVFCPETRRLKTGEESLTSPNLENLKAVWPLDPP
Summary of the method: as §1

ETS2 = target: T8, ETS2 (Homo sapiens, UniProt P15036 1-469); details: protein: recombinant; tags: N-terminal GST; dsDNA, one strand shown
T8 sequence: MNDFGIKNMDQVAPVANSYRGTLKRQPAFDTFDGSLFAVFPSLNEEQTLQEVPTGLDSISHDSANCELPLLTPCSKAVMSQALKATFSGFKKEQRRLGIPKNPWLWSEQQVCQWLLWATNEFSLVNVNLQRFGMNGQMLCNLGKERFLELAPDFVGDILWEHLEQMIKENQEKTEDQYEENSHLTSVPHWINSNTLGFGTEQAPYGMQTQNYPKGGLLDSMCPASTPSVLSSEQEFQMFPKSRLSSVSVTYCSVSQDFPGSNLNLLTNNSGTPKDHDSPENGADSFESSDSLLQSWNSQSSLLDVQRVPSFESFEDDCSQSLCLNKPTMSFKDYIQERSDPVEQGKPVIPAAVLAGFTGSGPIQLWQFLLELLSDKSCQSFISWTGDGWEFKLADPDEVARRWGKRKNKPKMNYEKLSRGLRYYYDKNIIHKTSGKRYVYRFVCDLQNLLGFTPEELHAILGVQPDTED
Summary of the method: as §1

SPDEF = target: T9, SPDEF (Homo sapiens, UniProt O95238 1-335); details: protein: recombinant; tags: N-terminal GST; dsDNA, one strand shown
T9 sequence: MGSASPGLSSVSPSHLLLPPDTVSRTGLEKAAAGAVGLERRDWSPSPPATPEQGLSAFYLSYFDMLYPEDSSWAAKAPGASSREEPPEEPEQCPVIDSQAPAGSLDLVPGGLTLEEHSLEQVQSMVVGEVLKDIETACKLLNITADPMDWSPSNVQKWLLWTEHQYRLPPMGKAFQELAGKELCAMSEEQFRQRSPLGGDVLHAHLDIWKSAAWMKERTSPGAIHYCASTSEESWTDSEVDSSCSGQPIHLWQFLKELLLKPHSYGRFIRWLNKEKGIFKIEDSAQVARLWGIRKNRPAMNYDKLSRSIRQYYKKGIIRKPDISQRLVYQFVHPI
Summary of the method: as §1

ETV7 = target: T10, ETV7 (Homo sapiens, UniProt Q9Y603 1-341); details: protein: recombinant; tags: N-terminal GST; dsDNA, one strand shown
T10 sequence: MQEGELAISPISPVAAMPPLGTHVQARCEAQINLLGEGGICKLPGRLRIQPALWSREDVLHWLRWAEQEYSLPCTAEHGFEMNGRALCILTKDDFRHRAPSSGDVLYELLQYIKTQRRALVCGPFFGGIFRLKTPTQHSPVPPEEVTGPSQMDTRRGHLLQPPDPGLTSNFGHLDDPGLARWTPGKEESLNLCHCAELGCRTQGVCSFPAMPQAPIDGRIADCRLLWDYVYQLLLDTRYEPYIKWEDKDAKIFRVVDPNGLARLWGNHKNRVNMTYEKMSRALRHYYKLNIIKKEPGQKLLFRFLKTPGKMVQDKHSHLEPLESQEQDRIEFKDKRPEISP
Summary of the method: as §1

ELF5 = target: T11, ELF5 (Homo sapiens, UniProt Q9UKW6-2 1-255); details: protein: recombinant; tags: N-terminal GST; dsDNA, one strand shown
T11 sequence: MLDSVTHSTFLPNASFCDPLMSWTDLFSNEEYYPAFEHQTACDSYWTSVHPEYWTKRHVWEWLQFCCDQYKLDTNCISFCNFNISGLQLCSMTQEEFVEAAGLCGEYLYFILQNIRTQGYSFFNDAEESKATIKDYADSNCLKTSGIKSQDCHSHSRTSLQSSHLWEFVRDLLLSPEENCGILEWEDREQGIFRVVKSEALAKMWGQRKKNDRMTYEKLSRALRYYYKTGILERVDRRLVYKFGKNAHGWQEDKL
Summary of the method: as §1

ETV3 = target: T12, ETV3 (Homo sapiens, UniProt P41162-2 1-143); details: protein: recombinant; tags: N-terminal GST; dsDNA, one strand shown
T12 sequence: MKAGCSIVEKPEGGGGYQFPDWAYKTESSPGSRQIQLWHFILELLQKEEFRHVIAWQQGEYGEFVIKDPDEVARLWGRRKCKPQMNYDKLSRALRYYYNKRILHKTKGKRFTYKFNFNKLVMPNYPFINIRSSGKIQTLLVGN
Summary of the method: as §1

ETV6 = ETV6 (Homo sapiens, UniProt P41212 1-452); details: protein: recombinant; tags: N-terminal GST; dsDNA, one strand shown
Summary of the method: as §1

Sequence of ELF4 (Q99607 whole entry): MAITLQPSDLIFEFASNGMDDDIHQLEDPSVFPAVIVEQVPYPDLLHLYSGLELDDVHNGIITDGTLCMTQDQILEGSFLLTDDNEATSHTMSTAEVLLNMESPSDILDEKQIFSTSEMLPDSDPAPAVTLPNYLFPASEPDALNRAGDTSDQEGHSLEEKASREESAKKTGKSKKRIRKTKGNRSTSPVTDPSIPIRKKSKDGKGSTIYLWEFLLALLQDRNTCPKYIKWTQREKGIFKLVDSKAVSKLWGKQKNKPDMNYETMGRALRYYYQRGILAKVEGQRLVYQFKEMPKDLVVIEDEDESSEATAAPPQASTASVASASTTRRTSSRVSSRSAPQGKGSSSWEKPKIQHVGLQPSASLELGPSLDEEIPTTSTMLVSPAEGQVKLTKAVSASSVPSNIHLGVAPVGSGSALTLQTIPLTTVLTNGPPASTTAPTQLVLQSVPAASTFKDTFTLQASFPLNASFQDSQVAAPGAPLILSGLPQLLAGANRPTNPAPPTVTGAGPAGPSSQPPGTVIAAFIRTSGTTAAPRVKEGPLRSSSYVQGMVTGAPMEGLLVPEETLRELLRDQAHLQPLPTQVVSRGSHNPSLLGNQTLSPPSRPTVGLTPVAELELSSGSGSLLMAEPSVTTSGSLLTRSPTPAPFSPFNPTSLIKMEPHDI
Sequence of ETV1 (P50549 whole entry): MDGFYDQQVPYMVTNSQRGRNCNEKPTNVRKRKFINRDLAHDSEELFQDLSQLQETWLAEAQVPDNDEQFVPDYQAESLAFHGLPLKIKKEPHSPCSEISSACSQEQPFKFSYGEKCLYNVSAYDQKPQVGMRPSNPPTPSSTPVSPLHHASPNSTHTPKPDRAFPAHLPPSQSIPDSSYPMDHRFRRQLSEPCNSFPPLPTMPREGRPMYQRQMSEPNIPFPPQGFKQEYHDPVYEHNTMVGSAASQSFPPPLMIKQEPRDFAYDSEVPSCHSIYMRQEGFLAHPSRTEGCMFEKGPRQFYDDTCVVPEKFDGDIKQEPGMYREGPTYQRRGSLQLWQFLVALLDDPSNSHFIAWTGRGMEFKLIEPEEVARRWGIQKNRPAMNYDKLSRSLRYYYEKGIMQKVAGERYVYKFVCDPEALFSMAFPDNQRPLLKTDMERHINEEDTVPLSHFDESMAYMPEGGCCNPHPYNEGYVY
Sequence of HSF1 (Q00613 whole entry): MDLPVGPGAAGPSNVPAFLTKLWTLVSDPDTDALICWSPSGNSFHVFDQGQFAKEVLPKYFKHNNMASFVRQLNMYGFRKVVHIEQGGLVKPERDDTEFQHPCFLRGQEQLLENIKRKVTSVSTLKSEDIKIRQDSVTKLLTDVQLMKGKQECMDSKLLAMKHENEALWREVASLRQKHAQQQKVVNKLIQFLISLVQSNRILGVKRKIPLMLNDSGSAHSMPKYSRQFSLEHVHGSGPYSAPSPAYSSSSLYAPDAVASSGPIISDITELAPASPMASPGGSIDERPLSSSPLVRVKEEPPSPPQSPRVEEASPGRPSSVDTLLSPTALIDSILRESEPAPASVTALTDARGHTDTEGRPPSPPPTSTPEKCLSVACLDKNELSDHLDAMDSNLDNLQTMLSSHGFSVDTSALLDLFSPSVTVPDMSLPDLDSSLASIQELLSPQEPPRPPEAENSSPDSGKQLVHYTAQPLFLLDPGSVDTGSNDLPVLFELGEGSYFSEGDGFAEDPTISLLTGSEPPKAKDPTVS
Sequence of ETV5 (P41161 whole entry): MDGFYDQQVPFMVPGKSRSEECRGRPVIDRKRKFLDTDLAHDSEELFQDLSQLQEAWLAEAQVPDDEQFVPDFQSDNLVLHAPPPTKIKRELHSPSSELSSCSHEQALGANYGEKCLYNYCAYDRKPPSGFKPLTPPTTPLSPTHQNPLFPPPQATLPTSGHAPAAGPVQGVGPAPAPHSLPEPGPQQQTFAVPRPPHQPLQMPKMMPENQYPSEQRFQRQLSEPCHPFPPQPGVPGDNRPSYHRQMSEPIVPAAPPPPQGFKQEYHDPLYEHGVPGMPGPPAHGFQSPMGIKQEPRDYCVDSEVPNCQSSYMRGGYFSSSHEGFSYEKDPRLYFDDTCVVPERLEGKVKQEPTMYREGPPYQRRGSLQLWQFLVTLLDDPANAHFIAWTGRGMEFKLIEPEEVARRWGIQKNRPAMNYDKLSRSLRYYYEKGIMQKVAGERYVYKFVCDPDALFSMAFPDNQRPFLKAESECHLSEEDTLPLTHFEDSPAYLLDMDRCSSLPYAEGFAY
Sequence of CRX (O43186 whole entry): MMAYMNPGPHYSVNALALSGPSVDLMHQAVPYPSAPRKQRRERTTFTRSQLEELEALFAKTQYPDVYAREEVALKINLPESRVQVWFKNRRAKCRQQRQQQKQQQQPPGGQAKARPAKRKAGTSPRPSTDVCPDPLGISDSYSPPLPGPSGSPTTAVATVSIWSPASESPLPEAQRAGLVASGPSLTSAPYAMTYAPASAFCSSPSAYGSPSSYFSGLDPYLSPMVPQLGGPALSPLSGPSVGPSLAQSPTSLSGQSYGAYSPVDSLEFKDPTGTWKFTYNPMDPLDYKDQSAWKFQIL
Sequence of ETV6 (P41212 whole entry): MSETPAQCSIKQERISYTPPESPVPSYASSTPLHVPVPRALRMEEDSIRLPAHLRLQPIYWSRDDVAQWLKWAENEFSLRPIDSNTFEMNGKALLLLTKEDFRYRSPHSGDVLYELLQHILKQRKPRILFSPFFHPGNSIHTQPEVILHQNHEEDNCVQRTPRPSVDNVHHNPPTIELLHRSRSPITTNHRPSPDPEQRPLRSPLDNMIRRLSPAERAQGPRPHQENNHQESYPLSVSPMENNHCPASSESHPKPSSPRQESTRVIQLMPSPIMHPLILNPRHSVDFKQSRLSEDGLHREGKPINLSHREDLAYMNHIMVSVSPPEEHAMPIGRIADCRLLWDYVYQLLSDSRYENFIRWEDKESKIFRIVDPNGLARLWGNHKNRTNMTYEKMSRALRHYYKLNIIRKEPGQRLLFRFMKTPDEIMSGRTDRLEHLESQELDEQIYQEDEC

Sequence: AATGCG
- binding signal (FEV): 1.27 fold enrichment (6-mer frequency, TF over GST control)
- binding signal (ETV5): 1.2 fold enrichment (6-mer frequency, TF over GST control)
- binding signal (HSF1): 1.13 fold enrichment (6-mer frequency, TF over GST control)
- binding signal (SPIC): 1.22 fold enrichment (6-mer frequency, TF over GST control)
- binding signal (ELF4): 1.33 fold enrichment (6-mer frequency, TF over GST control)
- binding signal (ELK4): 1.25 fold enrichment (6-mer frequency, TF over GST control)
- binding signal (ETV2): 1.34 fold enrichment (6-mer frequency, TF over GST control)
- binding signal (ELF3): 1.43 fold enrichment (6-mer frequency, TF over GST control)
- binding signal (CRX): 1.36 fold enrichment (6-mer frequency, TF over GST control)
- binding signal (ETV1): 1.3 fold enrichment (6-mer frequency, TF over GST control)
- binding signal (ERF): 1.18 fold enrichment (6-mer frequency, TF over GST control)
- binding signal (ETV3L): 1.36 fold enrichment (6-mer frequency, TF over GST control)
- binding signal (ETS2): 1.3 fold enrichment (6-mer frequency, TF over GST control)
- binding signal (SPDEF): 1.26 fold enrichment (6-mer frequency, TF over GST control)
- binding signal (ETV7): 1.21 fold enrichment (6-mer frequency, TF over GST control)
- binding signal (ELF5): 1.3 fold enrichment (6-mer frequency, TF over GST control)
- binding signal (ETV3): 1.22 fold enrichment (6-mer frequency, TF over GST control)
- binding signal (ETV6): 1.29 fold enrichment (6-mer frequency, TF over GST control)
